# In PubChem BioAssay AID430 (Sanford-Burnham Center for Chemical Genomics, 2006):
# Screen size: about 63,000 compounds; about 1,100 (1.7%) were called active. For the sample, actives were picked, then their nearest neighbours and some compounds at random. Measured potencies and affinities stand elsewhere. Values without a mark were called inactive. Cut-off read from the data, not from the text of the source: active = cytotoxicity above about 50%; inactive = the rest.
# Assay: HPDE-C7 pancreatic duct cell viability loss – fluorescence, HTS (AID 430);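 note: cells exposed to compound for 48 hours before viability readout; 0% = vehicle and 100% = reference cytotoxic drug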
# Details: HPDE-C7 pancreatic duct cells viability, at 10 µM, stronger effect = higher value
row,SMILES,cytotoxicity
1,Cc1cc(C)c2nc(NC3=NCN(CCN4CCOCC4)CN3)nc(C)c2c1,-7.5%
2,Cc1ccc(S(=O)(=O)Cn2nnnc2C(C(C)C)N2CCN(Cc3ccco3)CC2)cc1 (centres undefined),-0.6%
3,CCCCOc1cc(C)nc(NCc2ccccc2)n1,-30.8%
4,CN(C)c1ccc(C(=O)Nc2nnc(-c3ccc(Cl)cc3)o2)cc1,31.7%
5,CCOC(=O)c1ccc2nc(NC(=O)C(C)C)sc2c1,-3.3%
6,Cc1ccc(C)c(NC(=O)CCn2nc(C)cc2C)c1,-17.9%
7,Cn1c(N2CCCC2)nc2c1c(=O)n(Cc1ccc(Cl)cc1)c(=O)n2C,1.7%
8,COc1ccccc1-c1cc(C(F)(F)F)nc(N2CCN(c3ccccc3)CC2)n1,29.8%
9,Cc1cc(N2C(=O)C(=O)/C(=C(/O)c3ccc(Cl)cc3)C2c2cccc(Br)c2)no1 (centres undefined),56.2% (active)
10,COCc1cc(CN2CCCC2)c(O)c2ncccc12,-11.9%
11,Cc1ccc(C)c(N2CCN(C(=O)C3CCCN(S(=O)(=O)c4cnc[nH]4)C3)CC2)c1 (centres undefined),-3.6%
12,COCCNC(=O)c1c(N)n(-c2cccc(C)c2)c2nc3ccccc3nc12,9.2%
13,COc1ccc(C2(CNC(=O)c3ccc(Br)o3)CCOCC2)cc1,-0.2%
14,COc1ccccc1-n1cnc2cc(NCc3ccco3)ccc21,63.6% (active)
15,C=Cn1ccnc1P(=S)(c1ccc2c(c1)c1ccccc1n2CC)c1nccn1C=C,73.4% (active)
16,N#CC1=C(N)S[C@H](C(=O)C23CC4CC(CC(C4)C2)C3)[C@H]1c1ccncc1,-14.7%
17,O=C(O)c1ccccc1NS(=O)(=O)c1cccc2cccnc12,21.6%
18,O=S(=O)(CCN1CCN(C(c2ccccc2)c2ccccc2)CC1)C(F)(F)F,-0.3%
19,COc1ccc(-c2cnc(N)nc2-c2ccc(OC)cc2O)cc1,-4%
20,COCCNC(=O)CSc1nc2cc(OC)c(OC)cc2c(=O)n1Cc1ccco1,-1.3%
21,Cc1cc(C)c2c(c1)-c1c(ssc1=S)C(C)(C)N2C(=O)CSc1nncn1C,56.7% (active)
22,OC(COc1c(Cl)cc(Cl)cc1Cl)CN1CCCCC1 (centres undefined),7.4%
23,COc1ccc(OC)c(C2CC(=O)c3c([nH]c(C(=O)OC(C)C)c3C)C2)c1 (centres undefined),65.9% (active)
24,CC12CN3CC(C)(CN(C1)C3c1cc3ccccc3[nH]1)C2=O (centres undefined),14.8%
25,NC1=NC(=O)CC(C(=O)NCc2ccccc2)S1 (centres undefined),-6.8%

row,SMILES,cytotoxicity
1,Cc1ccc(C(C(=O)NC(C)(C)C)N(CC2CCCO2)C(=O)Cn2nnc(-c3ccc(C)o3)n2)cc1 (centres undefined),-0.4%
2,Cc1cc(C(=O)COC(=O)C2=COCCO2)c(C)n1-c1ccc2c(c1)OCO2,-7.4%
3,CCc1ccccc1NC(=O)CCc1nc(-c2ccc(C)cc2)no1,-5.6%
4,CCSc1nnc(NC(=O)CN(C)S(=O)(=O)c2ccc(F)cc2)s1,-4.8%
5,Cc1c(C(=O)OCC2CCCO2)[nH]c2c1C(=O)CC(c1ccc(N(C)C)cc1)C2 (centres undefined),-4.3%
6,O=C(O)c1ccc(CNC(=O)c2ccc(Br)o2)cc1,0.5%
7,Cc1cc(NC(=O)c2cc(-c3ccncc3)nc3c(C)cccc23)no1,64.9% (active)
8,Oc1c(CN2CCN(c3ccccn3)CC2)cc(Cl)c2cccnc12,27.5%
9,CC(C)(C)n1nnnc1C(c1cccs1)N(Cc1ccccc1)Cc1ccco1 (centres undefined),-4.3%
10,COC(=O)C1=C(C)N(CC2CCCO2)C(=O)C1 (centres undefined),6%
11,Nc1nnc(SCc2ccccc2Cl)s1,8.4%
12,Cc1ccc(C)c(NC(=O)c2nnn(Cc3ccccc3C)c2N)c1,1.7%
13,N#Cc1ccccc1Cn1c(=O)n(Cc2ccc(C(=O)NCc3ccco3)cc2)c(=O)c2ccccc21,7.9%
14,Cc1ccc(C(N)=O)cc1S(=O)(=O)Nc1cccc(C)c1C,18.4%
15,COc1ccc2cc(CN(Cc3ccco3)C(c3nnnn3C3CCCCC3)C(C)C)c(=O)[nH]c2c1 (centres undefined),-35.5%
16,Cc1nnc(Sc2nc(Sc3nnc(C)s3)nc(N3CCN(C)CC3)n2)s1,81.3% (active)
17,COc1ccc(N2C(=O)CCC(C(=O)c3ccccc3)=C2C)cc1,-2.2%
18,CCN1CCN(Cc2cc(=O)oc3cc(C)cc(C)c23)CC1,2.1%
19,CCC(=O)N=c1sc2c(OC)ccc(OC)c2n1C,1.2%
20,CCCCN(CC)S(=O)(=O)c1ccc(C(=O)Nc2nnc(CSC)o2)cc1,23.6%
21,Cc1c(C(=O)OCc2ccccc2)[nH]c2c1C(=O)CC(c1ccco1)C2 (centres undefined),65.7% (active)
22,CCC1C(O)=C(c2ccccn2)C(=N)N1c1ccccc1 (centres undefined),0.3%
23,CCOC(=O)c1ccc(N2C(=O)C(C)=C(C)C2=O)cc1,-4.6%
24,COc1ccc(CNC(=O)C(C#N)c2nc3ccccc3nc2N2CCCC2)cc1 (centres undefined),-15.8%
25,CCOc1ccc(-c2nc(-c3ccccc3C)no2)cc1,2.4%

row,SMILES,cytotoxicity
1,Cc1ccc(C(=O)N2CCN(c3cccc(Cl)c3)CC2)cc1C,36.8%
2,O=C(Nc1c(F)cc(F)cc1Br)c1ccco1,0.6%
3,CNc1oc(Cc2cccc3ccccc23)nc1C#N,3.8%
4,CC(=O)Nc1ccc(S(=O)(=O)N2CCN(c3cccc(C)c3C)CC2)cc1,54.3% (active)
5,CCN(CC)S(=O)(=O)c1ccc(NC(=O)COc2c(OC)cccc2OC)cc1,-2.7%
6,COCCNC(=O)C1CC(c2cccc(OC)c2)=NO1 (centres undefined),-6.9%
7,COC(=O)c1[nH]c2cc(OC)c(OC)cc2c1NC(=O)c1cccc(OC)c1,-10.5%
8,COc1ccc(N(CC(=O)NC2CCCC2)C(=O)Cn2nnc(-c3ccc(C)cc3)n2)cc1OC,-4.2%
9,Cc1cc2cc(C(c3nnnn3Cc3ccco3)N3CCc4ccccc4C3)c(=O)[nH]c2cc1C (centres undefined),-4.7%
10,Oc1c(CN2CCCCC2)cc(COCc2ccccc2)c2cccnc12,-10.8%
11,COc1cc2c(cc1OC)C1=C(C#N)CN(CC(=O)O)CN1CC2,-4.5%
12,O=C(c1cccc(Cl)c1)N1CCN(c2ccccn2)CC1,-14.9%
13,COc1ccc(Nc2cc(=O)n(C3CCCCC3)c(=O)[nH]2)c(OC)c1,-11.4%
14,O=C(c1ccc2ccccc2c1)N1CCN(c2ccccc2)CC1,-4.8%
15,O=C(Nc1ccc(N2CCN(c3ccc(O)cc3)CC2)cc1)Oc1ccccc1,50.7% (active)
16,Cc1ccc(NC(=O)CSc2nnc(CNC(=O)c3c(F)cccc3Cl)o2)cc1,-9.7%
17,CCOC(=O)N1CCN(C(=O)c2ccc3c(c2)sc2nc(-c4ccc(OC)cc4)cn23)CC1,12.1%
18,Cc1nnc(SCC(=O)Nc2nc3c(s2)CC(C)CC3)s1 (centres undefined),1%
19,COc1ccc(-n2nnnc2-c2cccc(OC)c2)cc1,68.4% (active)
20,Cc1ccc(N2C(=O)CC(N(O)C3CC(=O)N(c4ccc(C)cc4)C3=O)C2=O)cc1 (centres undefined),14.1%
21,COc1ccc(NC2=NC3(CCCCC3)N=C(N)N2)cc1,4.1%
22,CCCCNS(=O)(=O)c1ccc2nc(SCC(=O)Nc3sccc3C#N)[nH]c2c1,88.6% (active)
23,CC(=O)c1cccc(NC(=O)c2ccc(NS(C)(=O)=O)cc2)c1,17.5%
24,O=C(Cc1nc2ccccc2[nH]1)NCc1ccco1,-7.1%
25,O=S(=O)(c1ccc(S(=O)(=O)N2CCCC2)cc1)N1CCCCCC1,-7.3%

row,SMILES,cytotoxicity
1,CCOc1ccc(CN(CCO)CCO)cc1C(=O)OC,-17%
2,COc1cc(NC(=O)c2ccco2)c(OC)cc1NC(=O)c1cc(OC)c(OC)c(OC)c1,52.3% (active)
3,Cc1cc(C)nc(SC2=CS(=O)(=O)c3ccccc32)n1,4.3%
4,CCC(C)SCc1nc2ccccc2[nH]1 (centres undefined),-5.4%
5,CCOc1ccc2[nH]c(=O)c(CN(Cc3cccs3)Cc3nnnn3C(C)(C)C)cc2c1,31.8%
6,COc1ccc(CCNC(=O)Cn2c(=O)n(Cc3ccco3)c(=O)c3ccc(Cl)cc32)cc1OC,13.9%
7,COC(=O)c1ccccc1NC(=O)c1cnc2sccn2c1=O,2.7%
8,Oc1ccccc1-c1nc(NCC2CCCO2)c2ccccc2n1 (centres undefined),46.8%
9,COc1ccc(NC(=O)c2ccc(COc3ccccc3Br)o2)cc1OC,36.6%
10,Cc1cccc(-n2ncc3c(NCc4ccco4)ncnc32)c1,64.1% (active)
11,COc1ccc(-c2nnc(-c3cccs3)o2)cc1OC,-10.3%
12,CCOC(=O)N1CCN(S(=O)(=O)c2cc(Cl)c(OC)cc2Cl)CC1,-2.9%
13,CCOc1ccc(-n2cc(C(=O)N3CCN(C)CC3)c3cc(OC)c(OC)cc3c2=O)cc1,-7.2%
14,c1ccc(-c2ccc(OCCOCCn3cncn3)cc2)cc1,-14.6%
15,CCCC(=O)Nc1ccc(Cl)c(NC(=O)c2ccco2)c1,-1.6%
16,Cc1ccc(S(=O)(=O)Nc2ccc(S(=O)(=O)N3CCCC3)cc2)cc1,8.3%
17,COc1ccc(-c2coc3c(CN4CCCCC4)c(O)c(CN4CCCCC4)c(O)c3c2=O)cc1,53.1% (active)
18,COC(=O)c1cc(=O)n(Cc2ccc3c(c2)OCO3)c(=Nc2ccccc2)s1,34.9%
19,Cc1cccn2c(=O)c3cc(C(=O)NCCN4CCOCC4)c(=N)n(CCc4ccccc4)c3nc12,4.4%
20,CCOc1ccc(C(=O)N2CCc3cc(OC)c(OC)cc3C2)cc1OCC,18.6%
21,COc1ccc([C@@H]2[C@H]3CN(C(C)=O)CC=C3C(C#N)=C(N)C2(C#N)C#N)c2ccccc12,-8.9%
22,CCNc1ccc(C(=O)OCC)cc1NC(=O)c1cccc(S(=O)(=O)N2CCOCC2)c1,1.8%
23,Cn1cccc1C(=O)OCc1cc(Cl)cc2c1OCOC2,1.1%
24,CCCc1[nH]nc2c1C(c1ccc(OC)cc1OC)C(C#N)=C(N)O2 (centres undefined),-5%
